Results on 14 molecules are retold here after PubChem BioAssay.

Molecules are shown by their SMILES. The source made the active and inactive calls.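 Rule for the calls, unless noted: active = fluorescence slope higher than the sample average by over 3 SD (cut at about -0.22 in these data, passing the limit was not always enough); inactive = the rest.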

Assay [1] in a line: inhibitors of TNFa-induced NFkB p65 translocation, primary screen, imaging, HUVEC, MLSMR starter and 10KST1 sets (AID 438;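 active = inhibition above 20% together with a positive visual image hit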;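 note: compound added about 3h40 before a 20 min TNFalpha stimulation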;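 for inhibition: signal is the nuclear over cytoplasmic p65 intensity ratio per well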). As to conditions: HUVEC TNFa-induced p65 nuclear translocation; cell count: measured here: nuclei count (cytotoxicity indicator), at 2.08 µM; inhibition: at 2 µM, stronger effect = higher value, 0% TNFa-plus-vehicle, 100% no-TNFa wells.
The nature of assay [2]: inhibitors of mutant huntingtin aggregation, primary screen, imaging, exon1htt(103Q)mCFP cells, high-content imaging (AID 483;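 active = visual image review flags a hit and inhibition of aggregation exceeds 20%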;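 note: compound exposure lasted 3 days before fixation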;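 for nuclei count: percent of the per-plate median nuclei count of sample wells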). As to conditions: exon1htt(103Q)mCFP cell line, aggregate imaging, at 2 µM; inhibition of aggregation: stronger effect = higher value; nuclei count: measured here: cell count, toxicity.
Assay [3] is described as follows: inhibitors of E-selectin induction by TNFa, primary screen, imaging, HUVEC, immunofluorescence, MLSMR starter and 10KST1 sets (AID 487;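 active = visually confirmed hit in the image check and inhibition above 20%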;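 for inhibition: signal is fraction of cell area covered by stained E-selectin grains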;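 for nuclei count: 100% = median nuclei count of all wells on the same plate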). As to conditions: HUVEC TNFalpha-induced E-selectin immunofluorescence imaging, at 2 µM; inhibition: stronger effect = higher value; nuclei count: measured here: cell number, toxicity.
Assay [4] deals with Voltage-gated potassium channel subunit beta-2 (Rattus norvegicus) (UniProt P62483). Put plainly: KvBeta enzyme negative modulators, primary screen, biochemical, NADPH fluorescence (AID 622).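 Note: slope of raw intensity against log time taken from 70 to 1610 s.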 As to conditions: recombinant KvBeta, 4-cyanobenzaldehyde reduction, at 10 µM, stronger effect = higher value.
Sequence of Voltage-gated potassium channel subunit beta-2 (Rattus norvegicus) (P62483 whole entry, looked up): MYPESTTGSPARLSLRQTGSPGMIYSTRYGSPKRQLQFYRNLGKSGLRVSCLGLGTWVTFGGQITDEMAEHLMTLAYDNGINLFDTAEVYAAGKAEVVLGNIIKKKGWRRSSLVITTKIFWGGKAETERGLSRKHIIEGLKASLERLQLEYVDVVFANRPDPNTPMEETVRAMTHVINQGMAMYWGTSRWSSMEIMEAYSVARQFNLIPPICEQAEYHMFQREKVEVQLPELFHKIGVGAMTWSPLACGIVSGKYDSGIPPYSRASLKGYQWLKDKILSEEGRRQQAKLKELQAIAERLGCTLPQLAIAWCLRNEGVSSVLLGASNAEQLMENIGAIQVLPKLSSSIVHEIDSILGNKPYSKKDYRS
Assay [5] has the same target. Put plainly: KvBeta positive modulators, primary screen, biochemical, NADPH fluorescence (AID 623;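 active = NADPH fluorescence slope more negative than the mean of all samples by about 3 SD, 99.7% confidence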;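 note: fluorescence intensity change per second fitted from 20 to 320 s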). As to conditions: Recombinant KvBeta, NADPH fluorescence decrease slope, 10 min; at 10 µM; stronger effect = lower value.
Assay [6] has as its target Alpha-2C adrenergic receptor (Homo sapiens) (UniProt P18825). Put plainly: modulators of alpha2C/GIRK thallium flux, primary screen, cell-based, HEK293 alpha2C/GIRK1/2 (AID 624;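 active = fluorescence slope after compound addition differing from the mean of all screened samples at 99.7% confidence, in either direction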;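 note: slope of fluorescence ratio to pre-addition baseline per second over 15 to 24 s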). As to conditions: thallium flux BTC fluorescence, at 10 µM, actives lie on both sides.
Assay [7] can be described thus: inhibitors of Sendai virus-induced IRF3 signaling, primary screen, TLR/RLR signaling modifier project, cell-based, Sendai virus stimulus, luciferase, 10K MLSCN set (AID 602276;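 active = inhibition at or above 50% at 10 µM; inactive = inhibition below 50%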;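 note: firefly luciferase from ISG56 promoter only with Renilla not read in this screen; 0% = Sendai virus plus DMSO and 100% = medium plus DMSO without virus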). As to conditions: HEK293 RL24 IRF3 luciferase reporter, at 10 µM, stronger effect = higher value. (In a reporter assay the amount or activity of a reporter protein is the signal.)
Assay [8] in a line: inhibitors of poly I:C-induced TLR3 signaling, primary screen, cell-based, poly I:C stimulus, luciferase, 10K MLSCN set (AID 602277;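 active = inhibition of the reporter signal at or above 50%; inactive = inhibition below 50%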). As to conditions: HEK293-TLR3 RL24 IRF3 luciferase reporter, at 10 µM, stronger effect = higher value.

Sequence of Alpha-2C adrenergic receptor (Homo sapiens) (P18825 whole entry, looked up): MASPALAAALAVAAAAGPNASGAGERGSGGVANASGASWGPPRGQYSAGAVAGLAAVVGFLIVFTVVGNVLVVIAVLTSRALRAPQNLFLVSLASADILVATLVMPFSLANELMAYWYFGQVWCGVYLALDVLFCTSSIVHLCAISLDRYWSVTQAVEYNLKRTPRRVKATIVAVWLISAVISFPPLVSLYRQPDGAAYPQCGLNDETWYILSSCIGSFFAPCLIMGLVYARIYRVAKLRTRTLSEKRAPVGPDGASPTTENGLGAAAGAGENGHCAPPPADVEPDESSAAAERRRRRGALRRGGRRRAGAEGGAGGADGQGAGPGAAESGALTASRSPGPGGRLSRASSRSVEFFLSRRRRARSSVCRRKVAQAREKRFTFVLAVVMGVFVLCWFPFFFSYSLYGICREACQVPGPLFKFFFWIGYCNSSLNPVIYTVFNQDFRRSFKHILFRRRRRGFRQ

The inhibition is the relative decrease from the control value, in per cent. Take `COCCCNC(=O)C1CCN(C(=O)Nc2ccc(Cl)cc2)CC1`: the cell count in assay [1] was 577. In addition, the inhibition in assay [1] is 5% (inactive); in assay [3] it was 33.6% (inactive); in assay [7] it was 11.2% (inactive); in assay [8] it was 34.3% (inactive). The inhibition of aggregation in assay [2] is 18.9% (inactive). For the same molecule, the nuclei count in assay [2] turned out to be 96.2%; in assay [3] it was 82.1%. Besides, the fluorescence slope in assay [4] was -0.457 (inactive). The NADPH fluorescence slope in assay [5] is 1.1e-05 (inactive). Besides, the slope in assay [6] is 0.00588 (inactive).

Regarding `Cc1nn(C)c(C)c1NC(=O)CSc1nc(Cc2ccccc2)nc2c1cnn2-c1ccccc1`, in assay [1], the cell count stood at 360. In addition, the inhibition in assay [1] is -0.5% (inactive); in assay [3] it was -127% (inactive); in assay [7], 12% (inactive); in assay [8], 3.8% (inactive). The inhibition of aggregation in assay [2] is -17.9% (inactive). The values for the nuclei count in assay [2] and in assay [3] were 105% and 121%, respectively. The fluorescence slope in assay [4] is -0.491 (inactive). Besides, the NADPH fluorescence slope in assay [5] is -6.6e-05 (inactive). Besides, in assay [6], the slope was 0.00793 (inactive).

As for `COc1cccc(/C=N/n2c(-c3ccco3)nc3ccccc3c2=O)c1`, in assay [1], the cell count turned out to be 692. Also, the inhibition in assay [1] was -0.9% (inactive); in assay [3], 33.1% (inactive); in assay [7], -12.1% (inactive); in assay [8], -6.01% (inactive). The inhibition of aggregation in assay [2] is -10.2% (inactive). Moreover, the nuclei count in assay [2] was determined as 74.5%; in assay [3] it was 105%. Moreover, the fluorescence slope in assay [4] is -0.293 (inactive). The NADPH fluorescence slope in assay [5] was -4.4e-05 (inactive). The slope in assay [6] was 0.00576 (inactive).

Regarding `CC(=O)Nc1ccc(OC(=O)c2cccs2)cc1`, the cell count in assay [1] came to 716. The inhibition in assay [1] is 10.2% (inactive); in assay [3], 27.9% (inactive); in assay [7], 8.66% (inactive); in assay [8], 20% (inactive). For the same molecule, the inhibition of aggregation in assay [2] is -5% (inactive). The nuclei count in assay [2] was determined as 107%; in assay [3], 94.2%. For the same molecule, the fluorescence slope in assay [4] was -0.473 (inactive). Also, in assay [5], the NADPH fluorescence slope is 5.9e-06 (inactive). The slope in assay [6] is 0.00674 (inactive).

Regarding `Cc1csc(NC(=O)c2ccoc2C)n1`, the cell count in assay [1] worked out at 435. Further, the inhibition was 1.3% (inactive) in assay [1], 9% (inactive) in assay [3], -53.3% (inactive) in assay [7] and -87.5% (inactive) in assay [8]. In assay [2], the inhibition of aggregation is -7.1% (inactive). The values for the nuclei count in assay [2] and in assay [3] were 90.7% and 97.9%, respectively. For the same molecule, the fluorescence slope in assay [4] was -0.534 (inactive). Further, the NADPH fluorescence slope in assay [5] was 2.1e-05 (inactive). Further, the slope in assay [6] was 0.00451 (inactive).

As for `CC(C)Cc1nnc(NC(=O)CCC(=O)N2CCOCC2)s1`, in assay [1], the cell count was 597. The inhibition is 8.1% (inactive) in assay [1], 17.3% (inactive) in assay [3], 12.2% (inactive) in assay [7] and 10.8% (inactive) in assay [8]. Also, the inhibition of aggregation in assay [2] was -2% (inactive). Besides, the nuclei count in assay [2] came to 106%; in assay [3], 102%. Besides, in assay [4], the fluorescence slope was -0.422 (inactive). Also, the NADPH fluorescence slope in assay [5] is -3.6e-05 (inactive). For the same molecule, in assay [6], the slope was 0.00514 (inactive).

With `Cc1cc(C)c(NC(=O)Cn2cc3c(n2)CCCC3)c(C)c1`, the cell count in assay [1] turned out to be 738. Further, the inhibition in assay [1] was -7.9% (inactive); in assay [3] it was -1.2% (inactive); in assay [7] it was 26.1% (inactive); in assay [8], 11.6% (inactive). Moreover, the inhibition of aggregation in assay [2] is -4.1% (inactive). Besides, the nuclei count in assay [2] worked out at 76.3%; in assay [3], 110%. Also, in assay [4], the fluorescence slope was -0.515 (inactive). The NADPH fluorescence slope in assay [5] was -2e-05 (inactive). Besides, in assay [6], the slope was 0.00662 (inactive).

Regarding `COc1cccc(C2C(C(N)=O)=C(C)Nc3nc(-c4ccccc4Cl)nn32)c1` (centres undefined), the cell count in assay [1] was determined as 804. Further, the inhibition in assay [1] is -4% (inactive); in assay [3], -48.3% (inactive); in assay [7], 12.6% (inactive); in assay [8], 40.8% (inactive). Further, the inhibition of aggregation in assay [2] is -14.6% (inactive). Further, the nuclei count is 93.9% in assay [2] and 110% in assay [3]. Further, in assay [4], the fluorescence slope was -0.416 (inactive). Moreover, the NADPH fluorescence slope in assay [5] was -9.2e-05 (inactive). In assay [6], the slope is 0.00547 (inactive).

For the molecule `Cc1cccc(Nc2nc3c(c(=O)n(C)c(=O)n3C)n2Cc2ccccc2)c1`, the cell count in assay [1] turned out to be 470. Moreover, the inhibition in assay [1] is 7.2% (inactive); in assay [3] it was -73.5% (inactive); in assay [7], 3.57% (inactive); in assay [8] it was 20.4% (inactive). Further, the inhibition of aggregation in assay [2] is 6.5% (inactive). The nuclei count came out at 94.7% in assay [2] and 106% in assay [3]. Moreover, the fluorescence slope in assay [4] is -0.588 (inactive). For the same molecule, the NADPH fluorescence slope in assay [5] was -2.8e-05 (inactive). Moreover, the slope in assay [6] was 0.00618 (inactive).

Take `CC(C)(C)C(=O)CCN1C(=O)C2(OCCO2)c2ccccc21`: the cell count in assay [1] was 702. The inhibition in assay [1] was -4.9% (inactive); in assay [3] it was -140% (inactive); in assay [7] it was 11.4% (inactive); in assay [8] it was 22.3% (inactive). In addition, in assay [2], the inhibition of aggregation was -30.1% (inactive). Further, the nuclei count in assay [2] came to 118%; in assay [3], 123%. In addition, in assay [4], the fluorescence slope is -0.497 (inactive). Also, the NADPH fluorescence slope in assay [5] was -2.7e-05 (inactive). The slope in assay [6] was 0.00626 (inactive).

On to `Cc1ccccc1-c1nc(CN2CCC(C(=O)NC3CCN(Cc4ccccc4)CC3)CC2)c(C)o1`, for which, in assay [1], the cell count turned out to be 612. For the same molecule, the inhibition is 3.7% (inactive) in assay [1], 13% (inactive) in assay [3], -19.2% (inactive) in assay [7] and 78% (active) in assay [8]. Besides, in assay [2], the inhibition of aggregation was -89.7% (inactive). The nuclei count in assay [2] was 107%; in assay [3] it was 108%. For the same molecule, in assay [4], the fluorescence slope was -0.561 (inactive). In assay [5], the NADPH fluorescence slope is -3e-05 (inactive). Moreover, the slope in assay [6] is 0.0054 (inactive).

Regarding `Cc1cccc(-n2ncc3c(NCCCO)ncnc32)c1`, the cell count in assay [1] was 840. In addition, the inhibition is 2.3% (inactive) in assay [1], -2.8% (inactive) in assay [3], -58.8% (inactive) in assay [7] and -193% (inactive) in assay [8]. In assay [2], the inhibition of aggregation is -32% (inactive). The nuclei count in assay [2] came out at 101%; in assay [3], 107%. Also, the fluorescence slope in assay [4] was -0.582 (inactive). In assay [5], the NADPH fluorescence slope is -1.5e-05 (inactive). For the same molecule, the slope in assay [6] was 0.00564 (inactive).

As for `Cc1ccc(-n2c3c(cc(C(=O)NCCCN4CCOCC4)c2=O)C(=O)CC(C)(C)C3)cc1`, the cell count in assay [1] was found to be 349. Moreover, the inhibition was -0.6% (inactive) in assay [1], -65.9% (inactive) in assay [3], -1.07% (inactive) in assay [7] and 36.9% (inactive) in assay [8]. Besides, the inhibition of aggregation in assay [2] was -1.3% (inactive). Besides, the nuclei count in assay [2] is 57%; in assay [3] it was 117%. Moreover, the fluorescence slope in assay [4] was -0.58 (inactive). In addition, the NADPH fluorescence slope in assay [5] was 9.1e-06 (inactive). Besides, the slope in assay [6] is 0.00654 (inactive).

With `Cc1ccc(N=Cc2ccc(O)cc2O)cc1F`, in assay [1], the cell count was 334. For the same molecule, the inhibition in assay [1] is -13.8% (inactive); in assay [3], -98.5% (inactive); in assay [7], 13% (inactive); in assay [8], 23.4% (inactive). For the same molecule, the inhibition of aggregation in assay [2] was 0.1% (inactive). For the same molecule, the nuclei count in assay [2] came to 113%; in assay [3], 107%. The fluorescence slope in assay [4] is -0.395 (inactive). Besides, the NADPH fluorescence slope in assay [5] was -0.000134 (inactive). The slope in assay [6] was 0.00518 (inactive).
